Structures are written as SMILES. Among all 150,000 compounds or so, about 540 (0.36%) showed an effect of 50% or more. What follows is part of a selection rich in strong results, with near analogues and random picks from the rest.

The assay concerns Plasmodium falciparum. Description: Primary screen in NF54 nanoGlo assay, in single point, at 2uM, 72h; a lower Z score goes with more inhibition. The class given is functional, Erythrocyte. As to conditions: timepoint 72 hour.
`CC(=O)N[C@@H]1CN(Cc2nccn2Cc2ccccc2)C[C@H]1c1nccn1C`: the % Inhibition (in general, the drop in the measured response relative to a control, in per cent) is reported as 30% and the Z score is listed as -1.12.
The corresponding values for `CCOc1cccc(-c2ccc3nc(-c4cccc(OC)c4)c(CCC(=O)NCCc4ccc(OC)c(OC)c4)n3c2)c1` are 22% and -4.22.
The corresponding values for `COc1ccc(-c2cn3c(C(=O)N4CCNC(=O)C4)csc3n2)cc1F` are -19% and 2.43.
The corresponding values for `Cc1ccc(S(=O)(=O)c2c(NC(=O)c3ccco3)n(C3CCCCC3)c3nc4ccccc4nc23)cc1` are -11% and 1.85.
With `COc1cc(C)c(S(=O)(=O)N2CCc3cc4ccccc4nc32)cc1C`, the “% Inhibition” value is -10% and the Z score came to 1.11.
The corresponding values for `CN(C)c1ncc(CN[C@H]2[C@H](c3ccccc3)C2(C)C)cn1` are 10% and -1.13.
As to `COc1ccc(C2=C[C@@H](c3cccc(OC)c3)n3ncc(C(=O)Nc4ccccc4)c3N2)cc1`, the “% Inhibition” value is recorded as 6% and the Z score was determined as -0.59.
The corresponding values for `Cc1nsc2ncc(C(=O)N3CCCCC3)c(N3CCC(C(=O)Nc4cc(F)ccc4F)CC3)c12` are 5% and -0.78.
The corresponding values for `Cc1cc(C)c(NC(=O)OCc2cccc3cccnc23)c(C)c1` are 88% and -13.23.
In the case of `COc1ccc2c(c1)C(N1CCN(C(=O)CC(C)(C)C)CC1)=Nc1ccccc1O2`, the “% Inhibition” value is reported as 1% and the Z score was -0.13.
Take `Cc1cc(CN(C)c2ccnc3cc(Br)cnc23)no1`: the “% Inhibition” value was 12% and the Z score was found to be -0.99.
In the case of `O=C(O)c1cc(NS(=O)(=O)c2cc(F)ccc2F)ccc1N1CCCCCC1`, the “% Inhibition” value is on record as -4% and the Z score turned out to be 0.67.
The corresponding values for `CCOc1ccc(-c2cn(Cc3ccncc3)nn2)cc1Cl` are -10% and 2.05.
Consider `CCN(CC)S(=O)(=O)c1ccc(F)c(C(=O)OCCNC(C)=O)c1`, for which the “% Inhibition” value is reported as -10% and the Z score was 0.84.
The corresponding values for `Cc1cc(=O)[nH]c(-n2nc(C3CC3)cc2NC(=O)c2ccc(C(C)(C)C)cc2)n1` are 57% and -4.8.
The corresponding values for `O=C(NCCn1c(=O)[nH]c2ccsc2c1=O)c1ccccc1Cl` are -10% and 1.7.
Regarding `CC(=O)Nc1ccc(C)cc1S(=O)(=O)N1CC=C(c2c(C)n(Cc3ccc(Cl)cc3)c3ccccc23)CC1`, the “% Inhibition” value amounted to -14% and the Z score is 1.87.
The corresponding values for `c1ccc(CC2(c3nc(-c4cnccn4)no3)CCC2)cc1` are 13% and -2.33.
The like results for `CC(C)(C)[C@H]1CCc2c(sc(NC(=O)C3(F)C(F)(F)C(F)(F)C(F)(F)C(F)(F)C3(F)F)c2C#N)C1` were, in that order, 77% and -6.03.
Turning to `CCCCN(C)c1cc([C@H]2C[C@@H](N)C2)nc(N)n1`, the “% Inhibition” value is listed as -3% and the Z score is recorded as 0.38.
The like results for `Cc1cc(C(F)(F)F)n(C[C@@H](C)Cn2cc(-c3cncnc3)nn2)n1` were, in that order, -6% and 0.77.
The corresponding values for `Cc1nn(C)c(Cl)c1-c1nc2c([nH]1)c(C)nn2C1CCCCC1` are 1% and -0.09.
The like results for `Cc1cccc(CN2CCC[C@H](C(=O)c3ccc4c5c(cccc35)CC4)C2)n1` were, in that order, 58% and -11.5.
Take `CCCOc1ccc(C2C3C(=O)N(c4cccc5ccccc45)C(=O)C3ON2c2ccccc2)cc1OC` (stereo not given): the “% Inhibition” value is on record as -14% and the Z score is given as 1.48.
The like results for `Oc1nc(-c2cccc(C(F)(F)F)c2)sc1-c1ccccc1` were, in that order, 59% and 0.06.
As for `CCC[N+]1(CC#CC2(O)CCCCC2)CCOCC1`, the “% Inhibition” value is listed as -9% and the Z score is listed as 1.67.
The like results for `CC(C)C(=O)N1CCN(c2ccc(Br)cc2)C(=O)[C@@H]1C` were, in that order, -12% and 1.14.
On to `COc1cc(=O)n2c(c1C(=O)NC1CCN(Cc3ccccc3)CC1)CCCCC2`, for which the “% Inhibition” value is -8% and the Z score came to 0.91.
The like results for `O=C1CCCCN1CCC(=O)N1CCc2onc(-c3cccc4ccccc34)c2C1` were, in that order, -1% and 0.1.
The corresponding values for `CC(C)CNC(=O)c1[nH]cnc1C(=O)N1CCC(Cc2ccccc2)CC1` are 31% and -3.65.
`Cc1ccc(-c2cn[nH]c2[C@H]2CCCN(C(=O)C(C)(C)O)C2)cc1`: the “% Inhibition” value is reported as -14% and the Z score came to 2.64.
The like results for `COc1cccc(C(=O)Nc2c3c(nc4ccccc24)CCCC3)c1` were, in that order, 1% and -0.12.
The corresponding values for `CN(Cc1ncc(-c2ccccc2)o1)c1ccccc1` are -6% and 0.5.
The corresponding values for `Cc1ccc(N2COc3cc4c(cc3C2)OCO4)cc1C` are -10% and 1.51.
For `CC(C)C[C@H]1CCCN(CC(=O)N2CC(=O)Nc3ccccc32)C1`, the “% Inhibition” value is -1% and the Z score is 0.19.
The like results for `Cc1nn(C)c2nc(OCC(=O)NC(C)(C)C)cc(C(F)(F)F)c12` were, in that order, -8% and 0.92.
The corresponding values for `CC1(C)CN(C(=O)c2c(O)cnc3c(F)cccc23)C1C1CCCO1` (stereo not given) are -4% and 0.64.
The corresponding values for `CCOC(=O)c1cnc(N2CCN(Cc3cccnc3)CC2)s1` are -2% and 0.17.
As for `COc1ccc2[nH]c3c(c2c1)CCN(C(=O)c1ccc(C)c(C)c1)[C@H]3COCc1ccccc1`, the “% Inhibition” value was 0% and the Z score is listed as 0.02.
The like results for `Cc1ccc(CN(C(=O)c2ccccc2C)c2cccc(CC(=O)NCCN3CCCC3)c2)cc1` were, in that order, -9% and 1.17.

The values above are taken from ChEMBL document CHEMBL4888484, “Replenishing the malaria drug discovery pipeline: Screening and hit evaluation of the MMV Hit Generation Library 1 (HGL1) against asexual blood stage Plasmodium falciparum ,using a nano luciferase reporter read-out” (2022).
